# Measurements: PubChem BioAssay AID488857 (Sanford-Burnham Center for Chemical Genomics, 2010)
# Among all 1,400 compounds or so, about 560 (40%) were called active. So high a share suggests a set chosen from earlier hits. This is one part of the list. A number with no mark means an inactive call.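 How the source made its calls: active means mean inhibition over duplicate tests at 10 µM above 50%; inactive means the rest.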
# Experiment: ASC/caspase-1 reporter retest in S. cerevisiae at one dose, specificity check for NALP1 project (AID 488857)
# Settings: S. cerevisiae ASC/Caspase-1, beta-galactosidase luminescence, 24 h; at 10 µM; hits give high values
row,SMILES,inhibition
1,COc1ccc(OC)c(/C=c2\sc3nc(-c4cccs4)nn3c2=O)c1,23.2%
2,CCOCC(O)CNC(=O)c1ccc(OC2CCN(C(=O)c3cccnc3)CC2)cc1 (centres undefined),29.2%
3,O=C1c2ccccc2-c2cccc(NS(=O)(=O)c3ccc(C(F)(F)F)cc3)c21,36.2%
4,O=C(Cc1coc2cc3c(cc12)CCC3)NCC1(N2CCCCC2)CCCCC1,45%
5,COc1ccc(C(=O)Nc2ccc(S(=O)(=O)Nc3nccc(C)n3)cc2)cc1OC,35.9%
6,CCOc1ccccc1NC(=O)/C=C/C(N)=O,59.4% (active)
7,Cc1cc2ncn(/N=C/c3ccc([N+](=O)[O-])s3)c2cc1C,67.8% (active)
8,O=c1c(O)c(-c2cccs2)oc2ccccc12,91% (active)
9,CCCCCCCCCCCCCCCC[n+]1cccc2ccccc21,93.7% (active)
10,O=C1C(Nc2ccccc2)=C/C(=N/S(=O)(=O)c2cccs2)c2ccccc21,89.7% (active)
11,Cc1nn(-c2ccccc2)c(Cl)c1/C=C(\C#N)C(=O)NC(C)C,68.6% (active)
12,Cn1c(=O)c2c(nc(Sc3ncccn3)n2Cc2ccccc2Cl)n(C)c1=O,26.6%
13,O=C(Nc1cccc(-c2cn3ccccc3n2)c1)c1cccc(Cl)c1,58.9% (active)
14,C/C(=N/N=C1\SCC(=O)N1c1ccccc1)c1ccc(C)cc1,39.4%
15,Cc1ccc(OCc2nc(-c3ccc(Cl)cc3)n[nH]2)cc1,78.2% (active)
16,Cc1ccc(C(=O)NCCSCc2ccccc2)cc1[N+](=O)[O-],52.2% (active)
17,Cc1ccc(C)c(NC(=O)CSc2nnc(-c3ccccc3)o2)c1,45.4%
18,CN(C)CCN(Cc1ccccc1)c1nccc(N(C)C)c1C#N,26.8%
19,O=C(Cn1cccc(C(F)(F)F)c1=O)c1ccc(Cl)cc1,20.5%
20,CC1CCCCN1C(=S)Nc1ccc2nc3n(c(=O)c2c1)CCCCC3 (centres undefined),40.4%
21,Cc1ccc(S(=O)(=O)NCc2ccc(C(=O)NCCCN3CCC(Cc4ccccc4)CC3)cc2)cc1,20.4%
22,c1ccc(-c2ccc(-c3cn4c(n3)CCC4)cc2)cc1,93.3% (active)
23,N#Cc1cnn(-c2ncnc3sc4c(c23)CCCC4)c1N,37.2%
24,COc1ccc2nc3oc(C(=O)Nc4ccc(OC)c(OC)c4)cc3cc2c1,36.3%
25,CC(C)(C#CCN1CCCCC1)OCCOC(c1ccccc1)c1ccccc1,30.2%
26,COC(=O)N/N=C/c1ccc(OC(=O)c2ccco2)c(OC)c1,30.8%

row,SMILES,inhibition
1,COc1ccc(OCCCC(=O)NCC(C)C)cc1,39.5%
2,Cc1cccc(Cn2c(C(C)(C)C)cc3cccnc32)c1,47.4%
3,COc1cc(/C=N/n2cnnc2)ccc1OCc1ccc(C)cc1,48.5%
4,Cc1ccc(C(=O)CCC(=O)O)cc1,26.7%
5,OC(CSc1c(Cl)cccc1Cl)CN1CCN(c2ccccc2F)CC1 (centres undefined),50.8% (active)
6,Cc1sc(NC(=O)c2ccco2)nc1-c1ccccc1,79% (active)
7,Cc1ccccc1N(CC(=O)N/N=C/c1ccccc1Cl)C(=O)c1ccccc1,35.8%
8,CCOc1ccc(NC(=O)CSc2nnc(C)n2Cc2ccccc2)cc1,37.3%
9,CN(C)c1ccc(/C=C/c2ccc3ccccc3[n+]2C)cc1,96.8% (active)
10,COc1ccc(CCN(C)C2CC(=O)N(c3ccccc3)C2=O)cc1OC (centres undefined),51% (active)
11,CCOC(=O)/C(=N\Nc1ccc(Cl)cc1)c1csc(Nc2ccccc2)n1,31.7%
12,CN(C)c1ccc(O)c2c1CC1CC3[C@@H](N(C)C)C(=O)C(C(N)=O)=C(O)[C@]3(O)C(=O)C1=C2O (some centres undefined),31.9%
13,CCOC(=O)c1ccc(NC(=O)c2nccnc2C(=O)O)cc1,38.5%
14,CN(C)C(C)(C)C#CCC(c1ccccc1)c1ccccc1,55% (active)
15,O=C1c2ccsc2SCCN1Cc1c(Cl)cccc1Cl,56.2% (active)
16,CNc1nc(SCc2ccc(C)cc2)nc2c1CCCC2,98.4% (active)
17,CC1CCCCN1C(=S)NCCc1ccccc1 (centres undefined),59.1% (active)
18,CCc1cccc2c(C(=O)CSc3nncn3-c3ccc(OC)cc3)c[nH]c12,38.1%
19,Cc1cc(C)n(CCOc2ccc(Cl)cc2Cl)n1,56.7% (active)
20,Cc1ccc(/C(COc2ccccc2O)=N\O)cc1,47.8%
21,CN(C)CCCN(C(=O)c1ccc2c(c1)CCCC2)c1nc2ccc(Cl)cc2s1,63.9% (active)
22,O=C(c1ccc(COc2ccccc2Br)cc1)N1CCCCC1,52.2% (active)
23,COC(=O)c1c(S(=O)(=O)NCc2ccccc2)sc(C(=O)O)c1C,32.3%
24,CCOC(=O)/C=C/C(=O)Nc1cccc([N+](=O)[O-])c1,55.5% (active)
25,CCn1nccc1C(=O)Nc1ccc(Cl)cn1,34.9%
26,CCCOc1ccccc1NC(=O)/C=C/C(N)=O,58% (active)

row,SMILES,inhibition
1,CC1CCCCN1S(=O)(=O)c1cnc(Cl)c(Br)c1 (centres undefined),59.8% (active)
2,Cc1ccc(OCCCCN2CCCCC2)c(Br)c1,62.1% (active)
3,O=C1CC(Sc2nnnn2-c2ccccc2)C(=O)N1c1cccc(Cl)c1 (centres undefined),47.4%
4,COc1ccc(CCNC(=O)C2CCN(S(=O)(=O)c3ccc(Cl)cc3)CC2)cc1OC,23.4%
5,Cc1ccc(/C(N)=N/OC(=O)c2ccc(Cl)cc2Cl)cc1,46.2%
6,COc1cccc(NC2=C(Cl)C(=O)OC2OC(=O)c2ccco2)c1 (centres undefined),38.3%
7,Cc1ccc(N2C(=N)/C(=C3/Nc4ccccc4S3)C(c3ccccc3)C2=O)cc1 (centres undefined),38.5%
8,O=C(CSc1ncn[nH]1)NC12CC3CC(CC(C3)C1)C2,19.1%
9,Nc1nc(NCc2ccco2)nc(N2CCCCCC2)c1[N+](=O)[O-],62.4% (active)
10,O=C1C=CC(=O)N1c1ccc(OC(F)F)cc1,71% (active)
11,COc1ccc2cc(C(C)c3nc4ccccc4c(=O)n3N)ccc2c1 (centres undefined),59.4% (active)
12,NS(=O)(=O)c1ccc(NC(=O)COC(=O)c2cn(-c3ccccc3)nc2-c2ccc(F)cc2)cc1,33.1%
13,COc1cc(S(=O)(=O)NCc2cccnc2)ccc1F,46.6%
14,CCOC(=O)C(=Cc1cc(=O)c(OC)co1)C(=O)OCC,85.2% (active)
15,O=C(Nc1ccc2nc3n(c(=O)c2c1)CCCC3)c1cc([N+](=O)[O-])ccc1F,79.8% (active)
16,O=C1/C(=C/c2ccco2)Cc2ccccc21,48.4%
17,COc1cc(Br)cc(C=Nc2cccc(C(F)(F)F)c2)c1O,30%
18,CCCCCCOc1ccc(OC(=O)c2ccncc2)cc1,14.7%
19,COc1ccccc1NC(=O)C1=C(C)NC(=O)NC1c1cccs1 (centres undefined),32.2%
20,CCCn1nc(NC(=O)c2ccccn2)c2cc3cc(C)ccc3nc21,16.4%
21,COc1ccc(CNCCC(c2ccc(F)cc2)c2ccc(OC)cc2)cc1 (centres undefined),61.4% (active)
22,CCOC(=O)COc1ccc2ccccc2c1/C=C/[N+](=O)[O-],99.9% (active)
23,Oc1ccc2ccccc2c1CN1CCN(c2ccccc2)CC1,45.1%
24,COc1ccc(Nc2ncccc2C(=O)NCc2ccccc2)cc1,67% (active)
25,COc1ccc(NCc2ccc([N+](=O)[O-])s2)c(OC)c1,49%
26,CC(C)NC(=O)CCCOc1ccc(Cl)cc1Cl,48.5%

row,SMILES,inhibition
1,CN(C)C(=N)c1n[nH]nc1SCc1ccccc1,27.9%
2,CCOC(=O)c1sc(=S)n(-c2ccc(OC)cc2)c1C,48.9%
3,N#Cc1cccc(N=Cc2c(O)ccc3ccccc23)c1,30.4%
4,C#CCN(C)CCCOc1ccc(Cl)cc1Cl,54% (active)
5,CN1CCN(C2=C(Cl)C(=O)C(c3cnc(N4CCCCC4)s3)=C(Cl)C2=O)CC1,41.3%
6,COc1ccc(NC(=O)c2sc(N3CCOCC3)nc2-c2ccccc2)c(OC)c1,57.7% (active)
7,CCOc1c(Cl)cc(CNCC(C)C)cc1OC,50% (active)
8,O=[N+]([O-])/C(C(=C(Cl)Cl)N1CCN(Cc2ccccc2)CC1)=C1\NCCN1Cc1ccc(Cl)nc1,41.5%
9,O=C(NC1CCCC1)C(c1ccccn1)N(C(=O)c1csnn1)C1CC1 (centres undefined),32.6%
10,S=c1[nH]nc(-c2ccco2)n1/N=C/c1cccc(Cl)c1Cl,65.7% (active)
11,CCc1ccc(S(=O)(=O)/N=C2/C=C(Sc3ncn[nH]3)C(=O)c3ccccc32)cc1,96% (active)
12,CC[N+]1(CC)CC2=Cc3c(ccc4ccccc34)CC2C1 (centres undefined),35.5%
13,c1ccc(CCNc2nc(-c3cccnc3)cs2)cc1,45%
14,CCn1c(=O)cc(SCC(=O)N2CCN(C3CCCCC3)CC2)c2ccccc21,29.9%
15,Cc1cccc(C(=O)NCc2ccc(S(N)(=O)=O)cc2)c1[N+](=O)[O-],30.2%
16,CCCc1[nH]nc2c1C(c1ccoc1)C(C#N)=C(N)O2 (centres undefined),43.1%
17,CCOC(=O)C1CCCN(Cc2ccc(OCC)cc2)C1 (centres undefined),30.4%
18,O=C(CCNc1n[nH]c(=O)[nH]c1=O)N/N=C/c1ccc(C(F)(F)F)cc1,23.2%
19,CS(=O)(=O)n1nc(-c2ccc(Cl)cc2)nc1SCc1ccccc1,48%
20,Clc1ccc2c(N/N=C/c3cccc(Br)c3)ccnc2c1,57% (active)
21,CSc1ccccc1NC(=O)Nc1ccccc1Cl,49.8%
22,CCCN(Cc1nc(-c2ccc(Cl)cc2)no1)CC1CCCO1 (centres undefined),54.2% (active)
23,Cn1c(N)c(C(=O)COC(=O)C2(c3ccc(Cl)cc3)CCCC2)c(=O)n(C)c1=O,26.6%
24,Cc1ccc(C(=O)c2no[n+]([O-])c2C(=O)c2ccc(C)cc2)cc1,77.2% (active)
25,O=[N+]([O-])c1cc2oc3c(c2c(C=NCc2ccccc2)c1O)CCCC3,42.5%
26,CC1CCc2nc3sc4c(c3c(N)c2C1)CCCC4 (centres undefined),93.2% (active)
